“And” between values parts separate entries of the source, which are not always exact repeats. Identical values can stand only once. Inconclusive results are not listed. More than one record can exist for a structure, and the calls need not agree. The source made the active and inactive calls. Unless noted, the call rests on the fitted dose curve; in most records, active means well fitted curve in the direction sought with a large enough effect in the repeat runs; inconclusive means weak or mixed curves; inactive means no such curve, though single readings can be large; an effect the other way counts as inactive or inconclusive.

In assay [1] the target is Luciferin 4-monooxygenase (Photinus pyralis) (UniProt P08659). The experiment in a line: qHTS assay to identify small molecule inhibitors of firefly luciferase (AID 1224835). Further: nearly all actives have a fitted effect of over 25% in size. Further: potency means the concentration at half of the fitted maximal effect. A digest of the protocol: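 Biochemical qHTS: compounds run as interplate titrations against purified firefly enzyme, with D-luciferin and ATP each at its KM concentration. Light output recorded by CCD imaging.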
Chain of Luciferin 4-monooxygenase (Photinus pyralis) (P08659 whole entry, looked up): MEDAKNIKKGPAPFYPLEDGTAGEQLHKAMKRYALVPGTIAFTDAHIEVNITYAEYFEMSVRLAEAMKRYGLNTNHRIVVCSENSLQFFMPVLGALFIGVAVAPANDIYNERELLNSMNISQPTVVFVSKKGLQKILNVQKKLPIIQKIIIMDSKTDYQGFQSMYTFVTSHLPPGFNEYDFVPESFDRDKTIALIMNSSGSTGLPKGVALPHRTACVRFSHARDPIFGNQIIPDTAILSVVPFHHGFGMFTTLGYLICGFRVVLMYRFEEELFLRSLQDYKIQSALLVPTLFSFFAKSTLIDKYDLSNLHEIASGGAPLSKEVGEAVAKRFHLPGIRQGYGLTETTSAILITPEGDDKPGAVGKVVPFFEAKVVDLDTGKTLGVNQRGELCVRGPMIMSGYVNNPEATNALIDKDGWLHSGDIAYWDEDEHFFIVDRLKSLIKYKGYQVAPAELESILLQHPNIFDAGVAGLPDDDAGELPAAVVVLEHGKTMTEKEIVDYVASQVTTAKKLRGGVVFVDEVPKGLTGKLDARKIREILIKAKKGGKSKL

Assay [2] deals with Nuclear receptor subfamily 1 group I member 3 (Homo sapiens) (UniProt Q14994). Nature of the assay: qHTS assay to identify small molecule antagonists of the constitutive androstane receptor (CAR) signaling pathway (AID 1224838). Further: nearly all actives have a fitted effect of over 40% in size. Further: potency means the concentration at half of the fitted maximal effect. Put shortly: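 HepG2 cells stably co-transfected with hCAR and a CYP2B6-2.2kb luciferase reporter were seeded 4 h before compound addition at 15 concentrations. Cells were stimulated with 50 nM CITCO (final) for 24 h at 37 C; luciferase luminescence was then read.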
Chain of Nuclear receptor subfamily 1 group I member 3 (Homo sapiens) (Q14994 whole entry, looked up): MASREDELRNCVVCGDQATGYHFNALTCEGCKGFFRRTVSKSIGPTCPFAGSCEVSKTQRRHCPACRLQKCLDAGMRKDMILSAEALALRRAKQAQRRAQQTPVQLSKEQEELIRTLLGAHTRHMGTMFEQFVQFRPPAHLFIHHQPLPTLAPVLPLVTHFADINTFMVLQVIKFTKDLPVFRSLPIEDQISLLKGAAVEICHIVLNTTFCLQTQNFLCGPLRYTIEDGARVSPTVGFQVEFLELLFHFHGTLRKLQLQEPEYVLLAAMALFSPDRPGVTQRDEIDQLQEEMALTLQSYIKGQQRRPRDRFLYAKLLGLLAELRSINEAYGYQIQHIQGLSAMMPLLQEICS
(In qHTS, concentration-response curves come from the screen itself.)

Assay [3] shares this target. Nature of the assay: qHTS assay to identify small molecule agonists of the constitutive androstane receptor (CAR) signaling pathway (AID 1224839). Further: nearly all actives have a fitted effect of over 15% in size. A digest of the protocol: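 HepG2 cells stably co-transfected with hCAR and a CYP2B6-2.2kb luciferase reporter; compounds at 15 concentrations with 0.75 uM PK11195 present. After 24 hr at 37 C, luciferase read by ONE-Glo luminescence.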

The nature of assay [4]: qHTS assay to identify small molecule antagonists of the estrogen related receptor signaling pathway with the pleiotropic PPARgamma coactivator (PGC) from Tox21 10K library (AID 1224841; call rule not given here; further: actives are mostly falling curves and most rising ones were filed inactive; nearly all actives have a fitted effect of over 50% in size; further: potency means the concentration at half of the fitted maximal effect). A digest of the protocol: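 PGC/ERR reporter cells were seeded at 2,000 cells/well and held 6 hours at 37 C/5% CO2 before pin-tool addition of compounds in DMSO. After 18 hours at 37 C, One-Glo was added and luminescence read after 30 minutes at room temperature.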

The nature of assay [5]: qHTS assay to identify small molecule agonists of the estrogen related receptor signaling pathway with the pleiotropic PPARgamma coactivator (PGC) from Tox21 10K library (AID 1224842). Further: nearly all actives have a fitted effect of over 15% in size. A digest of the protocol: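 PGC/ERR reporter cell line, 2,000 cells per well, incubated 6 h at 37 C before 23 nL compound in DMSO was added. After 18 h at 37 C, One-Glo luminescence read following 30 min at room temperature.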

Assay [6] concerns the target Thyrotropin receptor (Homo sapiens) (UniProt P16473). The experiment in a line: qHTS assay to identify small molecule agonists of the thyroid stimulating hormone receptor (TSHR) signaling pathway (AID 1224843; calls by dose curve; further: nearly all actives have a fitted effect of over 45% in size). A digest of the protocol: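 Steps: seed 800 TSHR-HEK293 cells per well; add test compound and hold 30 min at ambient temperature; dispense cAMP-d2 then anti-cAMP cryptate; incubate 1 h at ambient; measure fluorescence intensity.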

Assay [7] can be described thus: qHTS assay to identify small molecule agonists of the hypoxia (HIF-1) signaling pathway - cell viability counter screen (AID 1224844; calls by dose curve; further: nearly all actives have a fitted effect of over 50% in size; further: potency means the concentration at half of the fitted maximal effect). Put shortly:
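HRE-bla ME-180 cells in medium with 0.5% dialyzed FBS were preincubated 5 hrs at 37C, exposed to compounds for 17 hrs, then viability was read as CellTiter-Glo luminescence after 30 min at room temperature, in the reporter wells.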

The nature of assay [8]: qHTS assay to identify small molecule agonists of H2AX (AID 1224845; active means well fitted activation curve with a large enough effect in the signal ratio in the repeat runs, not every such curve was filed as active; the % refers to the signal ratio; further: potency means the concentration at half of the fitted maximal effect). A digest of the protocol:
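Wild-type CHO-K1 cells, plated overnight, exposed 3hr at 37C to 15 concentrations (0.76% DMSO final). Lysed, then HTRF anti-pH2AX (S139) cryptate and anti-H2AX-d2 antibodies, 24 hr room temperature; 665/620 nm emission read.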

The nature of assay [9]: qHTS assay to identify small molecule agonists of the hypoxia (HIF-1) signaling pathway (AID 1224846; active means well fitted activation curve with a large enough effect in the signal ratio in the repeat runs, not every such curve was filed as active; the % refers to the signal ratio). A digest of the protocol:
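HRE-bla ME-180 cells (beta-lactamase reporter under hypoxia response element) were plated at 2,000 cells/well in medium with 0.5% dialyzed FBS, rested 5 hrs, then given compounds in DMSO for 17 hrs at 37C, 5% CO2. Reporter induction was read with CCF4-AM FRET substrate.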

Assay [10] in a line: qHTS assay to identify small molecule agonists of H2AX - cell viability counter screen (AID 1224847; calls by dose curve; further: top concentration of the series differs between compounds; nearly all actives have a fitted effect of over 30% in size). A digest of the protocol: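 CHO-K1 cells plated overnight at 37C, then exposed 3 h at 37C to compounds at 15 concentrations (0.76% DMSO final). Viability by CellTiter-Glo luminescence after 30 min at room temperature.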
A short description of assay [11]: qHTS assay to identify small molecule antagonists of the estrogen related receptor (ERR) signaling pathway from Tox21 library (AID 1224848). Further: nearly all actives have a fitted effect of over 50% in size. Further: potency means the concentration at half of the fitted maximal effect. Put shortly:
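Luminescent reporter read-out (ONE-Glo) from NTP's ERR cell line after 18 h treatment at 37 C with DMSO-dissolved Tox21 compounds; cells pre-plated 6 h beforehand at 2,000 per well.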

A short description of assay [12]: qHTS assay to identify small molecule agonists of the estrogen related receptor (ERR) signaling pathway from Tox21 library (AID 1224849; calls by dose curve; further: nearly all actives have a fitted effect of over 15% in size). Particulars: ERR reporter cell line, ONE-Glo luciferase, 18 h. Put shortly:
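ERR reporter cell line (NTP) seeded, rested 6 h at 37 C/5% CO2, then pinned with Tox21 compounds in DMSO. After 18 h at 37 C, ONE-Glo luciferase luminescence was read following 30 min at room temperature.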

Assay [13] in a line: qHTS RealTime-Glo MT Cell Viability Assay in HepG2 cells - 24 hour (AID 1224867). Further: nearly all actives have a fitted effect of over 50% in size. A digest of the protocol:
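HepG2 suspension premixed with RealTime-Glo reagents is plated at 600 cells per well and left 5 h at 37 C/5% CO2. Compounds in DMSO then go in, and bioluminescence reflecting viable cell number is recorded over 40 h.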

The nature of assay [14]: qHTS RealTime-Glo MT Cell Viability Assay in HEK293 cells - 32 hour (AID 1224868). Further: nearly all actives have a fitted effect of over 50% in size. Further: potency means the concentration at half of the fitted maximal effect. Put shortly: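 Reads taken at 0, 8, 16, 24, 32 and 40 h from the same wells. HEK293 cells (600/well) carried RealTime-Glo reagents from seeding, with compound added after a 5 h settle at 37 C.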
The nature of assay [15]: A CellTox Green Cytotoxicity Assay to monitor cytotoxicity in HEK293 cells - 0 hour (AID 1224869). Further: nearly all actives have a fitted effect of over 50% in size. A digest of the protocol: (§1)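 HEK293 cells premixed with CellTox Green dye were seeded at 600 cells/well and left 5 h at 37 C/5% CO2 before pin transfer of 23 nL compound in DMSO. Fluorescence from dye bound to dead-cell DNA was read during 40 h treatment.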
Assay [16] in a line: A CellTox Green Cytotoxicity Assay to monitor cytotoxicity in HEK293 cells - 40 hour (AID 1224871). Further: nearly all actives have a fitted effect of over 45% in size. Further: potency means the concentration at half of the fitted maximal effect. A digest of the protocol: as §1
Assay [17] in a line: qHTS assay to identify small molecule agonists of the constitutive androstane receptor (CAR) signaling pathway - cell viability counter screen (AID 1224836). Further: nearly all actives have a fitted effect of over 45% in size. A digest of the protocol:
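HepG2 cells stably carrying hCAR and a CYP2B6-2.2kb reporter; 15-concentration compounds plus PK11195 (final 0.75 uM), 23 hr at 37 C/5% CO2. Viability read by CellTiter-Fluor fluorescence.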

Assay [18] is described as follows: qHTS assay to identify small molecule antagonists of the constitutive androstane receptor (CAR) signaling pathway - cell viability counter screen (AID 1224837). Further: nearly all actives have a fitted effect of over 45% in size. A digest of the protocol: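 HepG2 cells stably expressing hCAR and a CYP2B6-2.2kb reporter were plated and pre-incubated 4 hr at 37 C/5% CO2, then given compounds at 15 concentrations plus 50 nM CITCO (final). After 23 hr, viability was read by CellTiter-Fluor fluorescence.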

The nature of assay [19]: qHTS RealTime-Glo MT Cell Viability Assay in HepG2 cells - 40 hour (AID 1224870). Further: nearly all actives have a fitted effect of over 50% in size. Put shortly: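 HepG2 cells (600/well) mixed with RealTime-Glo MT reagent, settled 5 h at 37 C/5% CO2 before compound addition. Nonlytic NanoLuc luminescence from viable-cell prosubstrate reduction read repeatedly during 40 h treatment at 37 C.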
The nature of assay [20]: qHTS assay to identify small molecule antagonists of the estrogen related receptor signaling pathway with the pleiotropic PPARgamma coactivator (PGC) from Tox21 10K library - cell viability counter screen (AID 1224840; active means well fitted cell-killing curve with a large enough effect in the repeat runs, not every such curve was filed as active; further: nearly all actives have a fitted effect of over 40% in size). Put shortly:
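PGC/ERR cells were seeded at 2,000 cells/well and left 6 hours at 37 C/5% CO2 before pin-tool addition of compounds in DMSO. After 17.5 hours at 37 C, CellTiter-Fluor was added and fluorescence read 30 minutes later.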
On the % scale 0 is the no-effect control and ±100 the full control effect.

Chain of Thyrotropin receptor (Homo sapiens) (P16473 whole entry, looked up): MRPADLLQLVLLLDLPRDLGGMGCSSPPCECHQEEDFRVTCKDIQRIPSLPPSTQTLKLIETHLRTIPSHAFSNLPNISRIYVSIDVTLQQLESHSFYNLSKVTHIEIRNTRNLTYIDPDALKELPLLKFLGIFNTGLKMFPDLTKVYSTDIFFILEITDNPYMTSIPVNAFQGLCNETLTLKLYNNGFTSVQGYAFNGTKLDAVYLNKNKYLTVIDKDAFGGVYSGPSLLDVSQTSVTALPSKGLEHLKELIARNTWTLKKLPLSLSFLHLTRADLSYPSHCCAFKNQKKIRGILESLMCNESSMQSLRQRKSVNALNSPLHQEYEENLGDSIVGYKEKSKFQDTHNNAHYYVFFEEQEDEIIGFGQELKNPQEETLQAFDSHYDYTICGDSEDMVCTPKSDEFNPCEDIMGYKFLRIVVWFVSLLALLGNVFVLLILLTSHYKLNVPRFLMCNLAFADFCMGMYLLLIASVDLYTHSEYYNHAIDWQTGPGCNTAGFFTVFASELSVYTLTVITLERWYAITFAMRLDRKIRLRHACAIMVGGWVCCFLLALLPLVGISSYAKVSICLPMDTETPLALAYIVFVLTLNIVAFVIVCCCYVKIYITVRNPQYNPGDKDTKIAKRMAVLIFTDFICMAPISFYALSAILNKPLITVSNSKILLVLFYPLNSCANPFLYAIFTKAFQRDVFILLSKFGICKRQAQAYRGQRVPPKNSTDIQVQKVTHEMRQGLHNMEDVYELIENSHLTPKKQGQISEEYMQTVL

Consider `Cc1ccc([N+](=O)[O-])c(C)c1`, for which the Potency is 31.7 µM (active) and inactive in assay [1]; 8.63 µM (active) and inactive in [2]; 61.1 µM (active) and inactive in assay [4]; 4.37 µM (active) and inactive in assay [7]; 4.5 µM (active) and inactive in assay [8]; 12.2 µM (active) and inactive in [11]. The Potency in assay [14] was 38.9 µM (active) and inactive; in assay [16], 24.6 µM (active) and inactive. The Potency result in [3], in assay [5], in assay [6], in [10], in assay [13] and in assay [15] was “inactive” each time. The call in assay [9] was inactive. In assay [12] (at 92.4 µM (top of the series)), the activity change, positive = activation was 6.89% (inactive).

Consider `Oc1ccc(C(c2ccc(O)cc2)C(Cl)(Cl)Cl)cc1`, for which the Potency result in assay [1], in [17], in assay [18], in assay [7], in assay [8] and in assay [13] was “inactive” each time. The Potency entry in assay [15], in assay [19] and in assay [16] was “inactive” in each case. In addition, the compound was classed as inactive in [9].

On to `CC[C@]12CCCN3CCc4c(n(c5ccccc45)[C@@](O)(C(=O)OC)C1)[C@@H]32`, for which the Potency result in assay [1], in assay [17], in assay [18], in [4], in assay [5] and in assay [7] was “inactive” in each case. Moreover, the Potency result in [8], in assay [11], in [13], in assay [14], in assay [15] and in [19] was “inactive” throughout. For the same compound, the Potency result in [16] was “inactive”. Further, the results for the activity change, positive = activation in assay [12] (at 42.5 µM (top of the series)) and in assay [12] (at 92.4 µM (top of the series)) were 7.75% (inactive) and -6.91% (inactive), respectively.

For `CN1CCOCC1`, the Potency result in [17], in assay [18], in assay [2], in assay [3], in [20] and in assay [4] was “inactive” each time. The Potency entry in assay [5], in assay [7], in [8], in assay [11], in assay [13] and in [14] was “inactive” throughout. For the same compound, the Potency entry in [15], in assay [19] and in assay [16] was “inactive” in each case. Further, the call in [9] was inactive. Besides, the activity change, positive = activation in assay [12] (at 92.4 µM (top of the series)) is -10.1% (inactive) and 3.72% (inactive).

As to `CC1(C)O[C@@H]2C[C@H]3[C@@H]4C[C@H](F)C5=CC(=O)C=C[C@]5(C)[C@@]4(F)[C@@H](O)C[C@]3(C)[C@]2(C(=O)CO)O1`, the Potency entry in assay [1], in [17], in assay [18], in [6], in [7] and in assay [8] was “inactive” in each case. The Potency entry in [10], in assay [13], in [14], in assay [15] and in assay [16] was “inactive” in each case. Besides, the outcome in assay [9] was inactive.

`NCCOCCO`: the Potency result in [1], in assay [17], in assay [18], in [4], in [5] and in [7] was “inactive” throughout. Further, the Potency entry in assay [8], in assay [10], in assay [11], in assay [13], in [14] and in assay [15] was “inactive” in each case. Moreover, the Potency entry in assay [16] was “inactive”. The call in assay [9] was inactive. For the same compound, the activity change, positive = activation in assay [12] (at 92.4 µM (top of the series)) was -2.16% (inactive) and 1.44% (inactive).

Turning to `CC(C)[C@@H]1CC[C@@H](C)CC1=O`, the Potency entry in [1], in assay [17], in assay [18], in assay [20], in [6] and in assay [7] was “inactive” throughout. Further, the Potency result in assay [8], in assay [10], in [13], in assay [14], in assay [15] and in assay [16] was “inactive” each time. For the same compound, the call in assay [9] was inactive.

For the compound `O=C(O)c1cc(=O)[nH]c(=O)[nH]1`, the Potency entry in [1], in assay [17], in [18], in assay [4], in assay [5] and in assay [6] was “inactive” in each case. Further, the Potency entry in [7], in [8], in assay [10], in assay [11], in [13] and in [14] was “inactive” throughout. Moreover, the Potency entry in assay [15] and in assay [16] was “inactive” in each case. Further, in assay [9], the result was inactive. Further, the activity change, positive = activation in [12] (at 92.4 µM (top of the series)) is 2.48% (inactive).

(Values after PubChem BioAssay (Tox21).)
